Test results as given in PubChem BioAssay (EPA / NIEHS).
Results filed as inconclusive are left out. Active and inactive are the calls of the source. The calls were made as follows, unless noted: active = hit-call score of the fitted dose curve at least 0.9, where 1 is the maximum; inconclusive = response in the unintended direction; inactive = score below 0.9.

Legend:
[1] = Tanguay_ZF_120hpf_PFIN_legacy: (Legacy) Oregon State University Tanguay Lab 120 Hour Post-fertilization zebrafish Assay for Pectoral Fin Malformation (AID 2283648);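 also: each larva judged yes or no for fin defect by brightfield with dead larvae skipped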
Method in brief: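 5D WT zebrafish; pronase dechorionation 4 hpf; 1 embryo/well at 6 hpf; static exposure to 120 hpf, 28C, sealed, foil-covered; final DMSO 0.64% v/v; 5 uM trimethyltin chloride positive control; fin defect scored yes/no.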

[2] = Tanguay_ZF_120hpf_CFIN_legacy: (Legacy) Oregon State University Tanguay Lab 120 Hour Post-fertilization zebrafish Assay for Caudal Fin Malformation (AID 2283649)
Method in brief: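 Dechorionated 5D wild-type zebrafish, static exposure 6–120 hpf, 28C, sealed and dark, 0.64% v/v DMSO final. Binary fin-malformation call at 120 hpf, brightfield; gain of signal vs DMSO baseline.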

[3] = Tanguay_ZF_120hpf_PIG_legacy: (Legacy) Oregon State University Tanguay Lab 120 Hour Post-fertilization zebrafish Assay for Pigmentation Malformation (AID 2283650)
Method in brief: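 Pronase dechorionation at 4 hpf; embryos plated at 6 hpf, one per well; static exposure, sealed and foil-covered, 28C, to 120 hpf; pigmentation read by brightfield, binary; DMSO 0.64% baseline, 5uM trimethyltin chloride positive control.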

[4] = Tanguay_ZF_120hpf_CIRC_legacy: (Legacy) Oregon State University Tanguay Lab 120 Hour Post-fertilization zebrafish Assay for Circulatory Malformation (AID 2283651)
Method in brief: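 Read-out: presence or absence of circulatory malformation at 120 hpf, scored by brightfield microscopy, fitted in the gain-of-signal direction against DMSO baseline. Wild-type 5D larvae were exposed from 6 hpf after enzymatic chorion removal.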

[5] = Tanguay_ZF_120hpf_SWIM_legacy: (Legacy) Oregon State University Tanguay Lab 120 Hour Post-fertilization zebrafish Assay for Swim Bladder Malformation (AID 2283654);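 also: swim bladder malformation in each larva scored yes or no under brightfield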
Method in brief: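 Embryos lacking chorions were exposed individually and statically to test chemical from 6 to 120 hpf at 28C, with 0.64% DMSO as vehicle. At 120 hpf, swim bladder malformation was recorded as present or absent by brightfield microscopy.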

[6] = Tanguay_ZF_120hpf_NC_legacy: (Legacy) Oregon State University Tanguay Lab 120 Hour Post-fertilization zebrafish Assay for Notochord and Tail Malformation (AID 2283656)
Method in brief: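 Dechorionated Tropical 5D wild-type zebrafish embryos, one per well from 6 hpf, statically exposed to 120 hpf at 28C in 0.64% DMSO final. Notochord distortion scored present/absent by brightfield; dead embryos excluded.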

[7] = Tanguay_ZF_120hpf_TRUN_legacy: (Legacy) Oregon State University Tanguay Lab 120 Hour Post-fertilization zebrafish Assay for Truncated Body (AID 2283655)
Method in brief: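 Whole-embryo zebrafish screen: dechorionated 5D embryos, static exposure 6–120 hpf, 28C, sealed foil-covered plates, 0.64% DMSO. Binary truncation call; gain of signal versus DMSO baseline.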

[8] = read-out: solute carrier (SLC22A6), SLC22A6 (gene 9356); assay: LTEA_HepaRG_SLC22A6: Life Technologies and Expression Analysis (LTEA) Assay for solute carrier (SLC22A6) using HepaRG (AID 2283653; active = hit-call score of the fitted dose curve at least 0.9, where 1 is the maximum; inactive = score below 0.9); settings: mRNA level, 48 h; actives raise or lower the signal
Method in brief: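 HepaRG, human liver line; 48 h chemical exposure; 8-pt half-log series from 100 uM in 0.5% DMSO, duplicate wells. Readout: TaqMan qRT-PCR of SLC22A6 mRNA, housekeeping-normalised; bidirectional curve fit vs DMSO baseline.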

[9] = read-out: solute carrier (SLC10A1), SLC10A1 (gene 6554); assay: LTEA_HepaRG_SLC10A1: Life Technologies and Expression Analysis (LTEA) Assay for solute carrier (SLC10A1) using HepaRG (AID 2283657; active = hit-call score of the fitted dose curve at least 0.9, where 1 is the maximum; inactive = score below 0.9); settings: mRNA level, 48 h; actives raise or lower the signal
Method in brief: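 Transcript levels were measured by qRT-PCR after human HepaRG cells received test chemical for 48 hours, up to 100 uM in half-log dilutions. Values come from bidirectional concentration-response fitting relative to 0.5% DMSO vehicle.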

Measured: AC50

Nc1cnn(-c2ccccc2)c(=O)c1Cl
inactive: [1] | [2] | [3] | [4] | [5]

CC1(C)CCC(=Cc2ccc(Cl)cc2)C1(O)Cn1cncn1 (stereo not drawn)
inactive: [1] | [2] | [4] | [5] | [6]

N#Cc1c[nH]cc1-c1cccc2c1OC(F)(F)O2
inactive: [1] | [3] | [4] | [5] | [7]

CCCCC(C#N)(Cn1cncn1)c1ccc(Cl)cc1 (stereo not drawn)
active: [1] 24.1 µM | [7] 48 µM | [9] 83.9 µM
not listed: [2]
inactive: all other assays above

COCc1cnc(C2=NC(C)(C(C)C)C(=O)N2)c(C(=O)O)c1 (stereo not drawn)
inactive: [1] | [3] | [4] | [5] | [7]

C=CCOC(=O)C(C)(C)OC(=O)c1cc(-n2c(=O)cc(C(F)(F)F)n(C)c2=O)ccc1Cl
inactive: [1] | [3] | [4] | [7]

O=c1n(Cl)c(=O)n(Cl)c(=O)n1Cl
not listed: [2] | [8] | [9]
inactive: all other assays above

COc1cc(OC)nc(NC(=O)NS(=O)(=O)c2ncccc2OCC(F)(F)F)n1
inactive: [1] | [3] | [4] | [5] | [6]

CC(C)C1(C)N=C(c2ncccc2C(=O)O)NC1=O (stereo not drawn)
inactive: [1] | [3] | [6]

CC1(C)CON(Cc2ccccc2Cl)C1=O
inactive: [1] | [3] | [4] | [5] | [6]

CCOc1cc(C(C)(C)C)ccc1C1COC(c2c(F)cccc2F)=N1 (stereo not drawn)
inactive: [1] | [5] | [6]

COc1cc(Cl)c(OC)cc1Cl
inactive: [1] | [3] | [4] | [5] | [6]

Cc1ccc(N=CN(C)C=Nc2ccc(C)cc2C)c(C)c1
inactive: [1] | [3] | [5] | [6]

COC(=O)NS(=O)(=O)c1ccc(N)cc1
inactive: [1] | [3] | [5] | [7] | [6]

CCCC(=NOCC)C1=C(O)CC(CC(C)SCC)CC1=O (stereo not drawn)
inactive: [1] | [3] | [4] | [5] | [6]

CO/N=C(/C1=NOCCO1)c1ccccc1Oc1ncnc(Oc2ccccc2Cl)c1F
inactive: [1] | [4] | [6]

Cc1cnc(C2=NC(C)(C(C)C)C(=O)N2)c(C(=O)O)c1 (stereo not drawn)
not listed: [2] | [8] | [9]
inactive: all other assays above

CC(C)(C)C(=O)C(Oc1ccc(Cl)cc1)n1cncn1 (stereo not drawn)
inactive: [1] | [3] | [4] | [5] | [6]

OC(c1ccc(Cl)cc1)(c1ccc(Cl)cc1)C(Cl)(Cl)Cl
inactive: [1] | [3] | [4] | [5] | [6]

CC(C)N1C(=O)N(c2ccccc2)CSC1=NC(C)(C)C
inactive: [1] | [3] | [5] | [6]

CCNP(=S)(OC)O/C(C)=C/C(=O)OC(C)C (stereo not drawn)
inactive: [1] | [3] | [4] | [5] | [6]

CC(C)N1C(=O)c2ccccc2NS1(=O)=O
inactive: [1] | [4] | [5] | [7]

CNC(=O)Oc1cccc2ccccc12
inactive: [4] | [5]

Cc1c(COC(=O)[C@@H]2[C@H](/C=C(\Cl)C(F)(F)F)C2(C)C)cccc1-c1ccccc1
inactive: [1] | [3] | [4] | [5] | [6]

CC(C)NC(=O)N1CC(=O)N(c2cc(Cl)cc(Cl)c2)C1=O
inactive: [1] | [3] | [4] | [5] | [6]

COP(=S)(OC)SCn1nnc2ccccc2c1=O
inactive: [3] | [4] | [5] | [6]

CN/C(=N\[N+](=O)[O-])NCc1cnc(Cl)s1
inactive: [1] | [4] | [5] | [6]

COP(=O)(OC)O/C(C)=C/C(=O)N(C)C
not listed: [2] | [8] | [9]
inactive: all other assays above

COCC(=O)N(c1c(C)cccc1C)C(C)C(=O)OC (stereo not drawn)
inactive: [3] | [4] | [5] | [7]

COCC(C)N(C(=O)CCl)c1c(C)csc1C (stereo not drawn)
active: [1] 35.6 µM | [3] 8.81 µM | [4] 24.5 µM | [5] 8.24 µM | [7] 30.8 µM
inactive: [6]

CSC(=O)c1c(C(F)F)nc(C(F)(F)F)c(C(=O)SC)c1CC(C)C
inactive: [1] | [4] | [5] | [6]

CC1(C)C(C(=O)OC(C#N)c2cccc(Oc3ccccc3)c2)C1(C)C (stereo not drawn)
not listed: [2] | [8] | [9]
inactive: all other assays above

CCN(CC)C(=O)C(C)Oc1cccc2ccccc12 (stereo not drawn)
inactive: [1] | [3] | [4] | [5] | [6]

CC(C)Nc1nc(Cl)nc(NC(C)C)n1
inactive: [1] | [4] | [5] | [6]

O=C(O)c1c(Cl)ccc2cc(Cl)cnc12
inactive: [1] | [3] | [5] | [6]

CCCCC(O)(Cn1cncn1)c1ccc(Cl)cc1Cl (stereo not drawn)
inactive: [1] | [3] | [4] | [5] | [6]

CCOc1nc(C(Cl)(Cl)Cl)ns1
inactive: [3] | [5]

C=C(C)CN(CC)c1c([N+](=O)[O-])cc(C(F)(F)F)cc1[N+](=O)[O-]
inactive: [1] | [3] | [4] | [5] | [6]

CCOC(=O)C(C)OC(=O)c1cc(Oc2ccc(C(F)(F)F)cc2Cl)ccc1[N+](=O)[O-] (stereo not drawn)
inactive: [1] | [4] | [5] | [6]

Nc1c(Cl)c(F)nc(OCC(=O)O)c1Cl
inactive: [3] | [4] | [6]
